This is a sample that favours compounds with a hit; in the whole collection about 0.93% have one here.
CIT2-GFP yeast = modulators of CIT2-GFP expression in yeast, primary screen, S. cerevisiae, GFP fusion, multiplex flow cytometry, MLPCN library. S. cerevisiae CIT2-GFP strain, 3 h; 100 means same as DMSO wells. GFP response vs DMSO, % at 10 µM. 0.065% of 320,000 active;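 active means GFP response relative to DMSO above a set limit, near the screen mean plus 3 SD, cut at about 150% in these data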;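 further: ratio of well median GFP fluorescence to mean of DMSO wells on the plate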
RPL19A-GFP yeast = RPL19A-GFP expression modulators in yeast, primary screen, cell-based, S. cerevisiae, multiplex flow cytometry, MLPCN; percent response vs DMSO, % at 10 µM; AID 2025, 2009; S. cerevisiae RPL19A-GFP strain, 3 h; hits give low values; 0.3% of 330,000 active;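 active means percent response vs DMSO below 50%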;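 further: median channel GFP fluorescence of the barcoded RPL19A-GFP strain; lower means less RPL19A-GFP as with rapamycin TOR inhibition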
MEP2 TOR yeast = modulators of MEP2-GFP levels in yeast, primary screen, S. cerevisiae, multiplex flow cytometry, MLPCN library. 0.51% of 330,000 active. AID 2016, 2009. S. cerevisiae MEP2-GFP strain, 3 h; 100% = DMSO control level. GFP response vs DMSO, % at 10 µM;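 active means GFP response versus DMSO above a set limit, roughly screen mean plus 3 SD, cut at about 180% in these data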;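 further: median GFP fluorescence of the barcode-gated MEP2-GFP cells per well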
AGP1 TOR yeast = modulators of AGP1-GFP expression in yeast TOR pathway, primary screen, cell-based, multiplex flow cytometry, S. cerevisiae, MLPCN library; 0.02% of 320,000 active; 3 h; GFP as percent of DMSO wells; GFP response vs DMSO, % at 10 µM;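 active means GFP response relative to DMSO above a set limit, near screen average plus 3 SD, cut at about 150% in these data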;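 further: median GFP channel fluorescence of the gated AGP1 strain per well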
LAP4 TOR yeast = modulators of LAP4-GFP expression in yeast, primary screen, S. cerevisiae, multiplex flow cytometry, MLPCN library; 3 h; median GFP as percent of DMSO wells; GFP response vs DMSO, % at 10 µM; 0.34% of 320,000 active; AID 2023, 2009;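 active means GFP response vs DMSO above a set limit, about the screen mean plus 3 SD, cut at about 150% in these data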
LAP4-GFP pick2 = LAP4-GFP expression modulators in yeast, confirmation, cell-based, second cherry pick, flow cytometry. shares compounds with LAP4 TOR yeast. S. cerevisiae LAP4-GFP strain, 3 h. GFP response vs DMSO, % at 10 µM. 20% of 590 active. AID 2621, 2010;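 active means GFP signal as percent of the solvent control above about 150%, meaning raised reporter expression, limit read from the data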
MEP2-GFP pick2 = modulators of MEP2-GFP levels in yeast, confirmation, S. cerevisiae, flow cytometry GFP, second cherry picks. GFP response vs DMSO, % at 10 µM. 10% of 590 active. AID 2622, 2010. S. cerevisiae MEP2-GFP strain, 3 h. shares compounds with LAP4 TOR yeast;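 active means GFP signal above 150% of the solvent control wells, that is a rise of more than half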;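 further: median channel GFP fluorescence of all gated yeast cells per well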
RPL19A-GFP pick2 = RPL19A-GFP modulators in TOR pathway yeast, confirmation, cell-based, S. cerevisiae, flow cytometry, second cherry pick; shares compounds with LAP4 TOR yeast; S. cerevisiae RPL19A-GFP strain, 3 h; hits give low values; 100% means same as DMSO wells; GFP response vs DMSO, % at 10 µM; 3% of 590 active;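 active means under 65% GFP response relative to DMSO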;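 further: median GFP channel fluorescence per well over the all cells gate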
CIT2-GFP pick2 = modulators of CIT2-GFP expression in yeast, confirmation, flow cytometry, second cherry pick, single plex; shares compounds with LAP4 TOR yeast; S. cerevisiae CIT2-GFP strain, 3 h; DMSO control wells read 100%; GFP response vs DMSO, % at 10 µM; 8% of 590 active;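 active means GFP response vs DMSO above about 150%, limit read from the data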;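 further: median green fluorescence per well over all gated yeast cells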
AGP1-GFP pick2 = AGP1-GFP expression modulators, hit retest, confirmation, cell-based, flow cytometry, S. cerevisiae, cherry pick set 2; S. cerevisiae AGP1-GFP strain, 3 h; percent response vs DMSO, % at 10 µM; AID 2643, 2010; 590 tested, under 10 active; shares compounds with LAP4 TOR yeast;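 active means over 150 percent of DMSO response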;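 further: median GFP channel fluorescence over all cells without mother daughter split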
s288c autofluor = compound autofluorescence in yeast s288c, dose response, artefact control for yeast TOR pathway GFP screen, s288c strain | shares compounds with LAP4 TOR yeast | fluorescence change (kMESF span) at 33 µM | S. cerevisiae s288c, 520 nm autofluorescence, flow cytometry, 3 h; hits give high values; zero means same as solvent-only cells | 610 tested, under 10 active;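 active means fluorescence span over the dose series, or activity score, above about 33, limit read from the data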
Yeast autofl DR = autofluorescence of compounds in yeast s288c, dose response, artefact control for yeast TOR pathway GFP screen, primary hits, KU SAR, s288c parental. shares compounds with LAP4 TOR yeast. S. cerevisiae s288c parental, compound autofluorescence, flow cytometry, 3 h. fluorescence change (span) at 33 µM. 110 tested, under 10 active. AID 488829, 2010;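 active means fluorescence change span, or the activity score built from it, above 25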
TORC1 bypass gr = wild-type yeast growth inhibition sparing TORC1 bypass cells, mechanism study for yeast TOR pathway GFP screen, BY4741 wild type, TORC1 bypass strain. AID 504456, 2011. shares compounds with LAP4 TOR yeast. growth rating (0-3) at 30 µM. 120 tested, under 10 active. S. cerevisiae BY4741 spot growth rating, 48-72 h; hits give low values;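 active means growth rating at most 1 for wild type yeast while the TORC1 bypass strain still grows fully, rated 3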
Large screens that a line does not name were inactive (follow-up assays come after a bar, where shown).

Cc1cc(C(=O)Nc2nc(-c3ccccn3)cs2)ccc1[N+](=O)[O-]	LAP4 TOR yeast 160 | s288c autofluor inactive | Yeast autofl DR inactive | TORC1 bypass gr inactive
Cc1ccccc1NC(=O)C(NC1CCCCC1)C(C)C (stereo not given)	none | LAP4-GFP pick2 inactive | MEP2-GFP pick2 inactive | RPL19A-GFP pick2 inactive | CIT2-GFP pick2 inactive | AGP1-GFP pick2 inactive
CC(C)c1ccc(NC(=O)C2C3C=CC4(O3)C2C(=O)N(CCCN2CCOCC2)C4C(=O)NC2CCCCC2)cc1 (stereo not given)	none
CC1Cc2ccccc2N1C(=O)CCn1cccn1 (stereo not given)	none
CCOc1ncccc1C(=O)NCCCSc1ccccc1	none
COc1ccc(C2CC(c3ccccc3O)=NN2C(=O)c2ccccc2)cc1OC (stereo not given)	none
C[C@@H](NC(=O)[C@@H]1Cc2ccccc2CN1)C(=O)Nc1ccc2c(c1)OCCO2	none
C=CCN1C(=O)/C(=C/c2ccc(-c3ccc(F)cc3)o2)SC1=S	LAP4 TOR yeast 163 | LAP4-GFP pick2 169 | MEP2-GFP pick2 inactive | RPL19A-GFP pick2 inactive | CIT2-GFP pick2 inactive | AGP1-GFP pick2 inactive | s288c autofluor inactive
O=C(/C=C/c1ccc(F)cc1)c1cc(Br)ccc1O	none
Cc1ccc(N=C2NC(=O)CS2)cc1	none
CC(Oc1ccc(Br)cc1)C(=O)Nc1nc(-c2ccccn2)cs1 (stereo not given)	LAP4 TOR yeast 168 | s288c autofluor inactive | Yeast autofl DR inactive | TORC1 bypass gr inactive
Cc1cccc(NC(c2ccc(C)s2)c2ccc3ccc(C)nc3c2O)n1 (stereo not given)	LAP4 TOR yeast 176 | s288c autofluor inactive
O=c1oc(/C=C/c2ccc([N+](=O)[O-])s2)nc2ccccc12	CIT2-GFP yeast 161.3, MEP2 TOR yeast 184.9, LAP4 TOR yeast 153.9 | s288c autofluor inactive
CC[n+]1ccc(/C=C/c2c[nH]c3ccccc23)cc1	none
COc1ccc(-c2cn(Cc3ccc(C(=O)c4ccccc4)cc3)nn2)cc1	LAP4 TOR yeast 164 | LAP4-GFP pick2 inactive | MEP2-GFP pick2 inactive | RPL19A-GFP pick2 inactive | CIT2-GFP pick2 inactive | AGP1-GFP pick2 inactive
Cc1ccc2ccc(C(Nc3ccccn3)c3ccccc3)c(O)c2n1 (stereo not given)	none
O=C(CSC1=NS(=O)(=O)c2ccccc21)Nc1ccccc1	none | LAP4-GFP pick2 inactive | MEP2-GFP pick2 inactive | RPL19A-GFP pick2 61.6 | CIT2-GFP pick2 inactive | AGP1-GFP pick2 inactive | s288c autofluor inactive
O=C1NC(=Nc2ccccc2Cl)S/C1=C\c1cccc([N+](=O)[O-])c1	LAP4 TOR yeast 151.6 | LAP4-GFP pick2 inactive | MEP2-GFP pick2 inactive | RPL19A-GFP pick2 inactive | CIT2-GFP pick2 inactive | AGP1-GFP pick2 inactive
CCc1cc(C(=O)Nc2nc(-c3ccccn3)cs2)sc1C	LAP4 TOR yeast 208 | LAP4-GFP pick2 156 | MEP2-GFP pick2 inactive | RPL19A-GFP pick2 inactive | CIT2-GFP pick2 inactive | AGP1-GFP pick2 inactive | s288c autofluor inactive
O=C(Nc1nc(-c2ccccn2)cs1)C1COc2ccccc2O1 (stereo not given)	LAP4 TOR yeast 162 | LAP4-GFP pick2 inactive | MEP2-GFP pick2 inactive | RPL19A-GFP pick2 inactive | CIT2-GFP pick2 inactive | AGP1-GFP pick2 inactive | s288c autofluor inactive | Yeast autofl DR inactive | TORC1 bypass gr inactive
Cn1c(=O)c(NCCO)c2c3c(cccc31)C(=O)c1ccccc1-2	none
CC(=O)N1CCN(C(=O)c2ccccc2NS(=O)(=O)c2ccc(F)cc2)CC1	none
CC(C)(C)c1ccc(OCCCC(=O)Nc2ccc(S(N)(=O)=O)cc2)cc1	none
COc1ccc(NC2=C(Cl)C(=O)N(CCc3ccccc3)C2=O)cc1	none | s288c autofluor inactive
CCOc1ccc(NC2=C(Cl)C(=O)N(Cc3ccccc3)C2=O)cc1	none | s288c autofluor inactive
Cc1cc(=O)n2nc(-c3ccccc3)sc2n1	none
O=C(NNC(=O)c1sccc1-n1cccc1)c1ccccc1	none
Cc1c(NC(=O)C(C)Sc2n[nH]c(N)n2)c(=O)n(-c2ccccc2)n1C (stereo not given)	CIT2-GFP yeast 170.0, MEP2 TOR yeast 647.5, LAP4 TOR yeast 195.9 | LAP4-GFP pick2 inactive | MEP2-GFP pick2 inactive | RPL19A-GFP pick2 inactive | CIT2-GFP pick2 inactive | AGP1-GFP pick2 inactive
CC(=O)SC(C[N+](=O)[O-])c1cn(C(C)=O)c2ccccc12 (stereo not given)	LAP4 TOR yeast 229 | s288c autofluor inactive | Yeast autofl DR inactive | TORC1 bypass gr inactive
Cc1cccc(N(C(=O)c2csnn2)C(C(=O)NC2CCCCC2)c2ccccn2)c1C (stereo not given)	none
COc1cc(-n2nnnc2SC)c(OC)cc1Cl	none
Cc1c(N2C(=O)/C(=C/c3ccccc3)SC2=S)c(=O)n(-c2ccccc2)n1C	none
COc1ccc(N2CC(C(=O)Nc3nnc(SCC(=O)N4CCOCC4)s3)CC2=O)cc1 (stereo not given)	LAP4 TOR yeast 157 | LAP4-GFP pick2 inactive | MEP2-GFP pick2 inactive | RPL19A-GFP pick2 inactive | CIT2-GFP pick2 inactive | AGP1-GFP pick2 inactive

Screens from PubChem.
